Screening data (PubChem BioAssay)
A selection: hits, their analogues and other compounds. The true share with any hit is near 1.3%.
LAP4 TOR yeast: modulators of LAP4-GFP expression in yeast, primary screen, S. cerevisiae, multiplex flow cytometry, MLPCN library; 3 h; median GFP as percent of DMSO wells; GFP response vs DMSO, % at 10 µM; actives 0.34% (n = 320,000);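 active = GFP response vs DMSO above a set limit, about the screen mean plus 3 SD, cut at about 150% in these data; inconclusive = under 70 cell events counted for the yeast strain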
RPL19A-GFP yeast: RPL19A-GFP expression modulators in yeast, primary screen, cell-based, S. cerevisiae, multiplex flow cytometry, MLPCN | S. cerevisiae RPL19A-GFP strain, 3 h; hits give low values | percent response vs DMSO, % at 10 µM | actives 0.3% (n = 330,000) | AID 2025, 2009;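 active = percent response vs DMSO below 50%; inconclusive = fewer than 70 events counted for the yeast strain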;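 note: median channel GFP fluorescence of the barcoded RPL19A-GFP strain; ratio of sample median GFP to plate DMSO average so 100% = DMSO; lower means less RPL19A-GFP as with rapamycin TOR inhibition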
CIT2 TOR yeast: modulators of CIT2-GFP expression in yeast, primary screen, S. cerevisiae, GFP fusion, multiplex flow cytometry, MLPCN library. S. cerevisiae CIT2-GFP strain, 3 h; 100 means same as DMSO wells. GFP response vs DMSO, % at 10 µM. actives 0.065% (n = 320,000);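 active = GFP response relative to DMSO above a set limit, near the screen mean plus 3 SD, cut at about 150% in these data; inconclusive = Fewer than 70 cells measured for a yeast strain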;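 note: ratio of well median GFP fluorescence to mean of DMSO wells on the plate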
MEP2 TOR yeast: modulators of MEP2-GFP levels in yeast, primary screen, S. cerevisiae, multiplex flow cytometry, MLPCN library | S. cerevisiae MEP2-GFP strain, 3 h; 100% = DMSO control level | GFP response vs DMSO, % at 10 µM | actives 0.51% (n = 330,000) | AID 2016, 2009;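 active = GFP response versus DMSO above a set limit, roughly screen mean plus 3 SD, cut at about 180% in these data; inconclusive = fewer than 70 cells counted for a yeast strain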;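 note: median GFP fluorescence of the barcode-gated MEP2-GFP cells per well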
AGP1-GFP MLPCN: modulators of AGP1-GFP expression in yeast TOR pathway, primary screen, cell-based, multiplex flow cytometry, S. cerevisiae, MLPCN library; AID 2066, 2009; 3 h; GFP as percent of DMSO wells; actives 0.02% (n = 320,000); GFP response vs DMSO, % at 10 µM;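 active = GFP response relative to DMSO above a set limit, near screen average plus 3 SD, cut at about 150% in these data; inconclusive = fewer than 70 cells counted for the yeast strain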;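 note: median GFP channel fluorescence of the gated AGP1 strain per well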
Efflux pump mplx: inhibitors of Candida efflux pumps in yeast, primary screen, S. cerevisiae, Nile Red, multiplex; S. cerevisiae Candida pump triplex; inhibition, % at 10 µM; actives 0.44% (n = 330,000); AID 485275, 2010;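 active = plate passing quality check with inhibition over a set limit, or well fluorescence over plate mean plus 4 SD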;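 note: Nile Red retained in pooled yeast measured as flow cytometry median fluorescence; 0% = buffer negative control and 100% = Enniatin B positive control; higher means more Nile Red kept so more efflux inhibition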
Active calls of the source: *; [ ] = another dose, or the depositor's remark.

`COc1ccc(CCC(=O)OCC(=O)N2CCN(S(=O)(=O)c3ccc(C)cc3C)CC2)cc1` gave LAP4 TOR yeast 101, RPL19A-GFP yeast 98, CIT2 TOR yeast 95, MEP2 TOR yeast 96, AGP1-GFP MLPCN 95 and Efflux pump mplx 0.
For O=C(CSc1nc2ccsc2c(=O)n1CC1CCC(C(=O)O)CC1)c1ccc(F)cc1 (configuration not stated) the results were LAP4 TOR yeast 224*, RPL19A-GFP yeast 74, CIT2 TOR yeast 259*, MEP2 TOR yeast 880*, AGP1-GFP MLPCN 215* and Efflux pump mplx 0.
For COc1c(OC)c2[nH]c(=O)cc3c4ccccc4n(c1=O)c23 the results were LAP4 TOR yeast 100, RPL19A-GFP yeast 18*[may fluoresce violet], CIT2 TOR yeast inconclusive, MEP2 TOR yeast 365*[may fluoresce violet], AGP1-GFP MLPCN inconclusive and Efflux pump mplx 0.
For O=C1OCCN1C(=O)[C@H]1[C@H](c2ccc(F)cc2)C(c2ccc(F)cc2)=NN1c1ccc(Br)cc1 the results were LAP4 TOR yeast 130, RPL19A-GFP yeast 92, CIT2 TOR yeast inconclusive, MEP2 TOR yeast 383*[may fluoresce violet], AGP1-GFP MLPCN 16 and Efflux pump mplx 0.
`O=C(Nc1cccc(Cl)c1)C1C2C=CC3(O2)C1C(=O)N(CCCN1CCCCC1)C3C(=O)NC1CCCCC1` (configuration not stated) gave LAP4 TOR yeast 97, RPL19A-GFP yeast 108, CIT2 TOR yeast 102, MEP2 TOR yeast 108, AGP1-GFP MLPCN 106 and Efflux pump mplx 0.
Screening O=C(OCc1cccc([N+](=O)[O-])c1)c1cnccn1 returned LAP4 TOR yeast 91, RPL19A-GFP yeast 82, CIT2 TOR yeast 92, MEP2 TOR yeast 175*, AGP1-GFP MLPCN 25 and Efflux pump mplx 0.
CC(C)C(C(=O)NC1CCCC1)N(Cc1ccco1)C(=O)CNS(=O)(=O)c1ccccc1 (configuration not stated) was read as LAP4 TOR yeast 96, RPL19A-GFP yeast 103, CIT2 TOR yeast 104, MEP2 TOR yeast 106, AGP1-GFP MLPCN 103 and Efflux pump mplx 0.
O=C(Nc1ccc(F)cc1)c1cc2cc(Cl)ccc2[nH]1 was read as LAP4 TOR yeast 132, RPL19A-GFP yeast 105, CIT2 TOR yeast 142, MEP2 TOR yeast 190*, AGP1-GFP MLPCN 102 and Efflux pump mplx 0.
For N=c1c(C(=O)NCc2ccc3c(c2)OCO3)cc2c(=O)n3ccccc3nc2n1Cc1cccnc1 the results were LAP4 TOR yeast 109, RPL19A-GFP yeast 103, CIT2 TOR yeast 108, MEP2 TOR yeast 103, AGP1-GFP MLPCN 105 and Efflux pump mplx 0.
O=C(CNC(=O)c1ccccc1)NCCCSc1ccccc1 was read as LAP4 TOR yeast 94, RPL19A-GFP yeast 103, CIT2 TOR yeast 109, MEP2 TOR yeast 106, AGP1-GFP MLPCN 103 and Efflux pump mplx 0.
N=c1c(C(=O)NCCN2CCOCC2)cc2c(=O)n3ccccc3nc2n1CCCN1CCOCC1 was read as LAP4 TOR yeast 78, RPL19A-GFP yeast 52, CIT2 TOR yeast inconclusive, MEP2 TOR yeast 247*[may fluoresce violet], AGP1-GFP MLPCN inconclusive and Efflux pump mplx 0.
Screening O=C(Cc1ccccc1)N/N=C/c1cccn1-c1ccc([N+](=O)[O-])cc1 returned LAP4 TOR yeast inconclusive, RPL19A-GFP yeast 32*[may fluoresce violet], CIT2 TOR yeast inconclusive, MEP2 TOR yeast 185*[may fluoresce violet], AGP1-GFP MLPCN inconclusive and Efflux pump mplx 1.
`CC(=O)Nc1ccc(NC(=O)CCCn2cnc3ccccc3c2=O)cc1` gave LAP4 TOR yeast 84, RPL19A-GFP yeast 96, CIT2 TOR yeast inconclusive, MEP2 TOR yeast 242*[may fluoresce violet], AGP1-GFP MLPCN 16 and Efflux pump mplx 0.
CSC1=NC(=O)/C(=C/c2ccc(SC)cc2)S1 was read as LAP4 TOR yeast 176*, RPL19A-GFP yeast 78, CIT2 TOR yeast 51, MEP2 TOR yeast 98, AGP1-GFP MLPCN 84 and Efflux pump mplx 0.
Screening CCc1cc(=O)oc2c(CN3CCCC3)c(O)c(Cl)cc12 returned LAP4 TOR yeast 83, RPL19A-GFP yeast 33*, CIT2 TOR yeast 94, MEP2 TOR yeast 248*, AGP1-GFP MLPCN 68 and Efflux pump mplx 0.
`O=C1CC(c2ccccc2)Sc2ccccc2N1` (configuration not stated) gave LAP4 TOR yeast 100, RPL19A-GFP yeast 101, CIT2 TOR yeast 129, MEP2 TOR yeast 100, AGP1-GFP MLPCN 99 and Efflux pump mplx 0.
For O=C(CSc1nc2ccccc2o1)Nc1nc2ccc(Br)cc2s1 the results were LAP4 TOR yeast 90, RPL19A-GFP yeast 61, CIT2 TOR yeast inconclusive, MEP2 TOR yeast 214*[may fluoresce violet], AGP1-GFP MLPCN 22 and Efflux pump mplx 0.
For Cc1ccc(S(=O)(=O)O/N=C2\CCCc3ccccc32)cc1 the results were LAP4 TOR yeast 102, RPL19A-GFP yeast 101, CIT2 TOR yeast 111, MEP2 TOR yeast 102, AGP1-GFP MLPCN 105 and Efflux pump mplx 0.
Screening O=[N+]([O-])c1cc(C(F)(F)F)ccc1NCCNC(=S)Nc1ccc(Cl)cc1 returned LAP4 TOR yeast 124, RPL19A-GFP yeast 98, CIT2 TOR yeast 92, MEP2 TOR yeast 107, AGP1-GFP MLPCN 101 and Efflux pump mplx 0.
`CCOc1ccccc1NC(=O)COC(=O)C1CC(=O)N(c2c(C)cccc2C)C1` (configuration not stated) gave LAP4 TOR yeast 110, RPL19A-GFP yeast 96, CIT2 TOR yeast 91, MEP2 TOR yeast 101, AGP1-GFP MLPCN 99 and Efflux pump mplx 1.
`N#C/C(=C\c1ccco1)C(=O)Nc1ccc(S(N)(=O)=O)cc1` gave LAP4 TOR yeast 94, RPL19A-GFP yeast 94, CIT2 TOR yeast 87, MEP2 TOR yeast 95, AGP1-GFP MLPCN 95 and Efflux pump mplx 0.
COc1cc(C(=O)NCCCN2CCCC2=O)cc(Br)c1OCc1ccccc1 was read as LAP4 TOR yeast 108, RPL19A-GFP yeast 113, CIT2 TOR yeast 106, MEP2 TOR yeast 105, AGP1-GFP MLPCN 108 and Efflux pump mplx 0.
Screening COc1ccc(NC(=O)Nc2c(O)ccc3ccccc23)cc1 returned LAP4 TOR yeast 96, RPL19A-GFP yeast 22*[may fluoresce violet], CIT2 TOR yeast inconclusive, MEP2 TOR yeast inconclusive, AGP1-GFP MLPCN inconclusive and Efflux pump mplx 0.
`CCC12CC3CC(C1)CC(C(=O)O)(C3)C2` gave LAP4 TOR yeast 101, RPL19A-GFP yeast 56, CIT2 TOR yeast inconclusive, MEP2 TOR yeast 183*[may fluoresce violet], AGP1-GFP MLPCN 15 and Efflux pump mplx 0.
For CC(=O)N(Cc1ccc(Cl)cc1)c1cnccn1 the results were LAP4 TOR yeast 86, RPL19A-GFP yeast 57, CIT2 TOR yeast inconclusive, MEP2 TOR yeast 293*[may fluoresce violet], AGP1-GFP MLPCN inconclusive and Efflux pump mplx 0.
